Compound activity deposited in PubChem by Broad Institute.
In the library only some 2.9% were active in any assay of this set; here they are far more common.
TRPM1 prom inh: MITF TRPM1 promoter inhibition in SK-MEL-5 cells. inhibition, % at 12.5 µM. SK-MEL-5 TRPM1 promoter luciferase, 24 h. AID 488899. 330,000 tested, 0.83% active;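 active = mean inhibition across replicates of 60% or more, whatever share of single replicates reaches that level; inconclusive = some that reach 60%, reason not given; inactive = mean inhibition across replicates below 60%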
NSD2 inh: inhibitors of human histone methyltransferase NSD2. NSD2 peptide methylation, AlphaScreen, 120 min. O96028. 310,000 tested, 0.54% active. inhibition, % at 12.5 µM; in the data active = inhibition above about 50%
Glyco luc inh: N-linked glycosylation inhibition. D54 ERlucT glycosylation luciferase reporter, 24 h; percent of 100 nM tunicamycin response. reporter increase, % at 12.5 µM. 360,000 tested, 0.23% active;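 active = mean luciferase reporter signal, scaled so untreated is 0 and the glycosylation-blocking control 100, at or above a set limit in every replicate; inconclusive = mean reaches the limit but not every replicate does; inactive = mean below the limit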;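 also: luciferase carries N-glycosylation sites so blocking glycosylation raises the light; 0% = median of neutral control wells and 100% = median of 100 nM tunicamycin wells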
PfHsp90 yeast 2: inhibits growth of yeast expressing Plasmodium falciparum Hsp90; S. cerevisiae expressing PfHsp90, BacTiter-Glo ATP, 48 h; yeast lacking PDR1 and PDR3 efflux regulators; inhibition, % at 9.4 µM; 310,000 tested, 0.32% active; AID 504621;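 active = every replicate shows inhibition above about 80%, whatever the replicate mean, limit read from the data; inconclusive = mean inhibition reaches the set limit but some replicate falls short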;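 also: 0% = DMSO neutral controls and 100% = 20 µM radicicol positive controls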
Wnt bcat act: Wnt/beta-catenin pathway activation; Wnt/beta-catenin reporter cell assay, activator, plate reader; activation, % at 9.35 µM; 300,000 tested, 1.2% active; in the data active = activation above about 30%, passing the limit was not always enough; inconclusive = no clear call, values can overlap the other calls;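 also: 0% = neutral control wells and 100% = positive control wells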
MITF act: MITF TRPM1 promoter activation in melanoma cells | 300,000 tested, 0.75% active | SK-MEL-5 TRPM1-promoter luciferase, 24 h; % of positive control, neutral wells = 0 | activation, % at 12.5 µM | AID 588334;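 active = mean activation of at least 80% with every replicate also reaching 80%; inconclusive = mean reaches 80% but some replicate falls short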;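 also: 0% = neutral control wells and 100% = parthenolide positive control wells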
Starred values were filed as active, the others as inactive; ? = inconclusive; . = no result shown.

SMILES	TRPM1 prom inh	NSD2 inh	Glyco luc inh	PfHsp90 yeast 2	Wnt bcat act	MITF act
CC1=C(C(=O)OCc2ccccc2)C(/C=C/c2ccccc2)NC(=S)N1 (stereo not given)	9	-1	1	85*	-5	-6
CCCNC(=O)c1onc(CSc2ccncc2)c1C(=O)NCCC	9	.	-2	-8	-5	-11
CN(CC(=O)Nc1cccc(F)c1)C(=O)c1cn(-c2ccccc2)nc1-c1cccs1	2	0	5	-3	5	2
N#Cc1c(NC(=O)CSc2nc(N)cc(=O)[nH]2)sc2c1CCCCCC2	21	0	3	-13	-7	-18
COC(=O)C1CCCN1S(=O)(=O)c1ccccc1NC(=O)c1cc(OC)c(OC)c(OC)c1 (stereo not given)	11	-4	9	-4	1	-9
Oc1c(/C=N/c2ccccn2)sc2ccccc12	-14	23	4	16	52*	16
O=C(COc1c(Br)cc(Br)c2cccnc12)N1CCCCC1	15	4	-1	-28	1	-14
Cc1ccccc1Nc1nc(N)nc(COC(=O)c2ccc(O)cc2)n1	-11	2	4	2	2	14
COC(=O)c1ccc(OC)c(Cn2c(=O)n(C)c(=O)c3ccccc32)c1	1	0	1	30	-2	.
COc1ccc(NC(=O)C(=S)NC2CCCCC2)cc1	-69	.	-3	25	39*	69
CCc1ccccc1-n1c(SCC(=O)N2CCCC2)nnc1-c1ccccn1	0	.	-1	13	65*	1
CN1CCN(C(c2ccc(Cl)cc2)c2cc(Cl)c3cccnc3c2O)CC1 (stereo not given)	43	1	33*	106*	9	-42
Cc1ccc(CNC(=O)C2CCCN(C(=O)Nc3ccc(F)cc3)C2)cc1 (stereo not given)	2	-2	-1	0	-2	0
Clc1ccccc1OCc1nnc(-c2ccccc2Br)o1	-107	-7	-4	-19	.	99*
CC(=O)N1N=C(c2ccco2)CC1c1cccs1 (stereo not given)	11	2	-1	6	.	-9
CC(=O)c1sc2c(c1OC(=O)c1ccc(Cl)cc1Cl)c(=O)n(-c1ccccc1)c(=S)n2-c1ccccc1	63*	0	-19	1	0	-61
CC(=O)Nc1ccc(NC(=O)/C=C/c2ccc3c(c2)OCO3)cc1	-32	2	-2	6	7	29
CCOC(=O)Cc1csc(NC(=O)c2ccc(S(=O)(=O)N(CCOC)CCOC)cc2)n1	-3	-2	1	-1	37*	5
CCC(c1nc2ccccc2[nH]1)n1c(-c2ccc3cc[nH]c3c2)nc2ccccc21 (stereo not given)	.	.	.	.	18	.
O=C(O)CC/C(=N/Nc1ccc([N+](=O)[O-])cc1)C(=O)O	-2	.	1	100*	1	-1
CC(=O)N1CCN(C(=O)C2CCCN(C(=O)c3ccc4c(c3)NC(=O)CS4)C2)CC1 (stereo not given)	.	-1	.	.	.	.
O=C(NCc1ccccc1)NC1(C(=O)Nc2ccc3c(c2)OCCO3)CCCCC1	65*	41	-11	.	.	-65
C/C(=N\NC(=O)COc1ccccc1[N+](=O)[O-])c1cccs1	-53	-4	1	4	35*	64
COc1ccc(-c2cc3ccccc3[nH]2)cc1	-79	.	-3	1	54*	?
C=CCC(NC(C)c1ccccc1)c1ccco1 (stereo not given)	11	-4	1	-3	.	-12
SMILES	TRPM1 prom inh	NSD2 inh	Glyco luc inh	PfHsp90 yeast 2	Wnt bcat act	MITF act
NC(=O)c1cc([N+](=O)[O-])ccc1NCc1ccc(F)cc1	.	.	6	-8	5	.
CC(C)N(C)c1ncnc2c1ncn2[C@H]1CN(CCN2CCOCC2)C[C@@H](CO)O1	.	0	0	.	0	.
O=C(Nc1ccc2ccccc2n1)C1CCCCC1	.	-3	-5	.	48*	.
CC(=O)C1=C(C)OC(N)=C(C#N)C1c1cccc([N+](=O)[O-])c1 (stereo not given)	8	0	1	8	5	-6
CSc1ccccc1C(=O)Nc1ccc2c(c1)CCC2	-18	-1	3	1	30*	24
O=[N+]([O-])c1ccccc1C=CC=NN=Cc1ccccc1O	-23	-8	1	27	71*	31
CCCCC(=O)OCC(=O)C1(O)Cc2c(O)c3c(c(O)c2C(OC2CC(NC(=O)C(F)(F)F)C(O)C(C)O2)C1)C(=O)c1c(OC)cccc1C3=O (stereo not given)	61*	-2	-7	3	-3	.
On1ccccc1=S	75*	.	-19	107*	-3	-73
CCOC(=O)c1c(NC(=O)COc2ccccc2C#N)sc2c1CC(C)(C)NC2(C)C	53	4	-4	1	-1	-52
CCC(C)N1C(=O)S/C(=C/c2ccc(N3CCOCC3)cc2C)C1=O (stereo not given)	-96	-2	0	4	1	91*
Fc1cccc(CSc2ncnc3c2ncn3C2CCCCO2)c1 (stereo not given)	-95	1	-4	4	-1	98*
CCNC(=O)N1CCN(c2ccc(N3CCN(Cc4ccccc4)[C@H](C)C3)c(C)c2)[C@@H](C)C1	.	.	.	.	-3	.
N#CC(=C1CCCC1)c1nc(-c2ccccc2)cs1	-110	-4	-2	5	.	121*
CCCN1CCC(NC(=O)Cc2cccc(C)c2)CC1	5	6	0	0	-1	.
CN1OC[C@@H]2CN(C(=O)c3ccc(C#N)cc3)[C@H](c3cccc(Br)c3)C[C@@H]21	.	.	.	.	0	.
Cc1ccc(/C=C/C(=O)N2CCCC(C)C2)cc1 (stereo not given)	-91	-1	-11	-4	-2	88*
Oc1[nH]c(N=C2N=c3ccccc3=N2)c2ccccc12	27	0	117*	27	29	-29
O=C(CSc1nnc(-c2ccco2)n1Cc1ccco1)c1ccc([N+](=O)[O-])cc1	.	-2	.	.	.	.
CC(=O)N1c2ccc(S(=O)(=O)N(C)CC(=O)Nc3cccc(C)c3)cc2CC1C (stereo not given)	5	-3	-2	42	-5	-6
Cc1cnc(NC(=O)CCNC(=O)c2ccccc2Cl)s1	-2	-1	2	3	46*	1
CCCCCc1cc(=O)oc2c(C(CCN(CC)CC)c3ccc(OC)cc3)c(OC)cc(OC)c12 (stereo not given)	81*	.	-4	3	-10	-80
NS(=O)(=O)OCCCc1ccccc1	-8	.	1	3	-1	10
CC(C)(C)c1ccc(/C=C/C(=O)Nc2nncs2)cc1	-84	-2	-8	-5	26	89*
CCN(CC)c1cc(C)c(C#N)c2nc3ccccc3n12	-1	-2	0	5	36*	-3
N#Cc1ccc(NC(=O)c2cccs2)nc1	-84	0	0	19	6	86*
SMILES	TRPM1 prom inh	NSD2 inh	Glyco luc inh	PfHsp90 yeast 2	Wnt bcat act	MITF act
O=c1[nH]c(Cc2cccs2)nc2scc(-c3ccc(Cl)cc3)c12	-88	-1	-4	9	20	94*
CCN1/C(=C/c2ccc3cc(C)ccc3[n+]2CC)Sc2cc(C)ccc21	85*	38	?	94*	0	-85
Cc1ccc(-c2cc(C(=O)N3CCN(c4ncccn4)CC3)c3cc(Br)ccc3n2)o1	-14	0	2	.	1	14
CC(C)c1ccc(NC(=O)CN2C(=O)NC3(CCCCCCC3)C2=O)cc1	-19	3	37*	15	5	19
O=C1C=CC(=O)N1c1ccc(OC(F)F)cc1	35	.	4	127*	-2	-35
CCCCOCCCNC(=O)C[C@H]1C[C@@]2(C(=O)OC)C(=C[C@H](C(C)(C)C)O[C@@H]2C)N(Cc2ccc3c(c2)OCO3)C1=O	.	.	.	.	-2	.
COc1cc(/C=C/C(=O)c2ccc([N+](=O)[O-])o2)ccc1O	85*	.	-15	112*	-13	-85
